Shown are actives, neighbours in structure and some others; about 1.7% of the full set was active somewhere.
eIF4H inh: inhibitors of RNA binding by human eIF4H | Q15056 | 290,000 compounds, 0.94% hits | eIF4H fluorescence polarization binding assay | inhibition, % at 35 µM;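 also: calls also rest on retests at 20 µM and on dose response follow-up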
eIF4E-4G inh: inhibitors of eIF4E and eIF4G interaction in translation initiation | 220,000 compounds, 0.37% hits | TR-FRET eIF4E-eIF4GI(517-606) binding, 2 h | AID 782 | inhibition, % at 21.7 µM;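 active = inhibition above about 30%, limit read from the data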;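 also: 0% = full FRET control wells and 100% = background wells lacking eIF4GI fragment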
MLLE-PAM2 inh: inhibitors of microRNA-mediated deadenylation, human PABP1 MLLE binding | GST-MLLE / FITC-PAM2 fluorescence polarization | inhibition, % at 20 µM | 360,000 compounds, 0.36% hits | AID 588489; in the data active = inhibition above about 35%, passing the limit was not always enough;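 also: plate controls were DMSO wells with GST-MLLE for no effect and wells lacking GST-MLLE protein for full effect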
PABP FP inh: blocks human PABP binding to poly(A) RNA. fluorescence polarization. calls only at 35 µM. P11940. AID 2014. 290,000 compounds, 1% hits;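 also: calls also rest on retests at 20 µM and on dose response follow-up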
EBV gp42 inh: EBV gp42 inhibition; Q1HVG2; Fluorescence polarization binding assay, mP read-out; inhibition, % (tested at 21.74 µM); 220,000 compounds, 0.42% hits; AID 1085; in the data active = inhibition above about 50%
Active calls of the source: *; i = inactive; ? = inconclusive; nt = no result given; + = active, no number. Unless noted, no rule for the calls is given here.

SMILES	eIF4H inh	eIF4E-4G inh	MLLE-PAM2 inh	PABP FP inh	EBV gp42 inh
CCOP(=O)(Cc1cc(C(C)=O)c(C)o1)OCC	47	2	40*	i	-5
Cn1c(O)c(C=Nc2ccc(Br)cc2)c(=O)n(C)c1=O	62	nt	0	i	nt
Cn1cccc1/C=C1/C(=O)NC(=O)N(Cc2ccccc2)C1=O	?	4	-10	i	27
O=C1NC(=O)N(c2ccccc2)C(=O)/C1=C\c1ccc([N+](=O)[O-])o1	78*	14	nt	+	-12
Cc1ccc2c(c1)NP(=S)(Oc1ccccc1)N2 (configuration not stated)	nt	nt	37	nt	nt
O=C(CSC1c2ccccc2-c2ccccc21)N/N=C/c1ccc(C(=O)O)cc1	-7	6	0	i	-30
Nc1ccc2nonc2c1[N+](=O)[O-]	?	0	183	i	194*
CCCCN1C(=O)/C(=C\c2ccco2)C(=O)N(CCc2ccccc2)C1=O	?	15	-36	+	-10
C=Cn1ccnc1P(=S)(c1ccccc1)c1nccn1C=C	+	3	0	i	-9
CCCCCCNC(=O)N[C@@H](Cc1ccc(O)cc1)C(=O)NCCC[C@H]1CN2C(=NC[C@H]2C)N1CC1CCC1	-2	8	nt	i	-22
O=C1NC(=S)NC(=O)C1=Cc1cccc2cc3ccccc3cc12	98	-2	40*	i	17
O=C1NC(=O)N(c2ccccc2)C(=O)/C1=C\c1ccc([N+](=O)[O-])s1	?	3	nt	?	9
O=C1c2ccccc2-c2cc3ccccc3cc21	nt	nt	46*	nt	nt
O=C(CCc1ccccc1)N1Cc2cc(N3CCCCC3)ccc2-n2nncc2C1	nt	nt	-15	nt	nt
Cn1cccc1/C=C1/C(=O)NC(=O)N(Cc2ccc(F)cc2)C1=O	?	6	-20	+	48
CCCCCCNC(=O)N[C@H](Cc1ccc(O)cc1)C(=O)NCCC[C@H]1CN2C(=NC[C@H]2CCC)N1CC1CCC1	-13	56*	nt	i	-24
CN1C(=O)C(Cc2c[nH]c3ccccc23)C(=O)N(C)C1=O	-2	10	nt	i	104*
O=C(c1ccccc1)C(Cc1ccccc1)N1CCOCC1 (configuration not stated)	nt	nt	3	nt	nt
N#Cc1ccc(NC(=S)N2Cc3ccccc3-n3nncc3C2)cc1	nt	nt	-89	nt	nt
O=C(NC(=S)N1C[C@H]2C[C@H](C1)c1cccc(=O)n1C2)c1ccc(Cl)cc1	4	nt	42*	i	nt
Cn1c[n+](C)cc1C(O)c1ccccc1 (configuration not stated)	7	11	-140	+	-71
CCC1=CCN(CCc2c(C)[nH]c3ccccc23)CC1	nt	nt	-2	nt	nt
CCCOC(=O)C1C2CCC(O2)C1C(=O)O (configuration not stated)	nt	nt	8	nt	nt
CCC1CN1P(=O)(N1CCCC1)N1CC1CC (configuration not stated)	nt	nt	5	nt	nt
COc1ccc2[nH]c(C)c(CCNCc3cc(OC)c(OC)c(OC)c3)c2c1	94*	0	-3	+	-14
SMILES	eIF4H inh	eIF4E-4G inh	MLLE-PAM2 inh	PABP FP inh	EBV gp42 inh
NC12CN3CN(CN(C3)C1)C2 (tested in a mixture with another compound)	-4	2	-9	i	-15
O=C(CSC1c2ccccc2-c2ccccc21)N/N=C/c1ccccc1O	6	1	40*	i	9
CN1C(=O)NC(=O)/C(=C/c2ccc([N+](=O)[O-])o2)C1=O	?	10	nt	+	-9
CC(C)(O)[C@H]1O[C@H]2CC[C@@]3(C)[C@@](O)(CC[C@H]4Cc5c([nH]c6ccccc56)[C@@]43C)C2=CC1=O	?	5	nt	i	53*
Cc1cc(C)cc(-n2c(O)c(C=Nc3ccc(N4CCOCC4)cc3)c(=O)[nH]c2=S)c1	?	3	-70	i	58*
Nc1cc(Cl)cc(Cl)c1	nt	nt	-7	nt	nt
O=C1NC(=O)N(Cc2ccccc2)C(=O)/C1=C\c1ccco1	?	2	-57	i	-2
CN1C(=O)NC(=O)/C(=C/c2ccc([N+](=O)[O-])s2)C1=O	64*	1	23	+	-5

Screening results: PubChem BioAssay, several laboratories
